# Compound activity: PubChem, National Center for Advancing Translational Sciences (NCATS)
# DRD3 agonist: activates the human D3 dopamine receptor; D3R DiscoveRx beta-arrestin cells, luminescence, 90 min; P35462; 410,000 tested, 0.58% active; max activation, %; in the data active = max activation above about 30%; also: 0% is about no effect
# Target sequence (P35462 whole entry, looked up): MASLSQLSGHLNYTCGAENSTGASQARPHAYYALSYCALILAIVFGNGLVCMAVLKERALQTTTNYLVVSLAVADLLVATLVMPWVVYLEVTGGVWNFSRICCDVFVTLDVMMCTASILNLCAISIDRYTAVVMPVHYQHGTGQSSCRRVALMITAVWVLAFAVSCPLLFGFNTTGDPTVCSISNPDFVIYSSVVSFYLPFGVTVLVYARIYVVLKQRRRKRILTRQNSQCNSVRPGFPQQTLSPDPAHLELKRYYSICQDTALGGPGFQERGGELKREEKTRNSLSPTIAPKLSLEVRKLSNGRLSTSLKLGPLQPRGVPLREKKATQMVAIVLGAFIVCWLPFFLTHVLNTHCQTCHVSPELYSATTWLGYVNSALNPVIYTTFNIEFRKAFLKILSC
#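 Agonist mode: compounds and dopamine controls were applied to plated cells for 90 min at 37 degrees C after an overnight attachment at 1500 cells/well. Luminescent read-out followed 30 - 60 minutes at room temperature with DiscoveRx detection reagent.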
# D1 PAM: human D1 dopamine receptor positive modulation | potentiation, % at 10 µM | 360,000 tested, 0.036% active | HEK293 TREx D1 cells, calcium flux, dopamine EC20 potentiation | P21728 | AID 504651; in the data active = potentiation above about 30%; also: 0% is about no effect
# D1 antagonist: human D1 dopamine receptor antagonism | P21728 | HEK293 TREx D1 cells, calcium flux, dopamine EC80; hits give low values | activity change, negative = inhibition, % at 10 µM | AID 504652 | 360,000 tested, 3.2% active; in the data active = activity change below about -30%; also: % is scaled to controls: 0 for no effect and ±100 for the full control effect
#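 Tetracycline-induced HEK293 T-REx cells with force-coupled D1 receptor were loaded with a no-wash calcium dye. Compound was added after a 10 s baseline and read kinetically for 180 s; EC80 dopamine was then added and calcium flux followed another 180 s.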
# DRD3 antagonist: antagonists of human D3 dopamine receptor. P35462. D3R cells, DiscoveRx beta-arrestin luminescence, antagonist mode; hits give low values. max response, negative = inhibition, %. 360,000 tested, 2.5% active. AID 652054; in the data active = max response below about -50%; inconclusive = no clear call, values can overlap the other calls; also: % is scaled to controls: 0 for no effect and ±100 for the full control effect
#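 Cells expressing the human receptor were seeded at 1500 cells/well, incubated overnight at 37 degrees C in 5% CO2, then exposed to library compounds with dopamine controls for 90 minutes at 37 degrees C before luminescent detection.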
# D1 ag: activates the human D1 dopamine receptor. P21728. HEK293 T-REx D1 cells, calcium flux, agonist mode. activation, % at 2 µM. 360,000 tested, 1% active. AID 504660; in the data active = activation above about 30%; also: 0% is about no effect
#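 Agonism was scored from calcium flux recorded over 180 s (1 read/s) after pintool compound addition, following a 10-cycle baseline. Cells were inducible force-coupled HEK293 TREx D1, plated overnight at 30 C and loaded with no-wash calcium dye.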
# * marks the source's active call; other numbers are inactive results; u = inconclusive; x = no result given. The list is not random: actives were taken first. Their share in the collection is about 6%.
SMILES,DRD3 agonist,D1 PAM,D1 antagonist,DRD3 antagonist,D1 ag
CC(/C=C1\SC(=S)N(NC(=O)c2ccc(C)cc2)C1=O)=C\c1ccccc1,-7.0,-3.5,-1.8,-51.9*,8.0
CCC(C)(C)n1nnnc1C(c1cc2ccc(OC)cc2[nH]c1=O)N1CCCCC1 (stereo not drawn),-0.3,-2.2,6.0,-23.2,0.3
COc1cccc(NC(=O)Cn2c(=O)n(-c3cccc(OC)c3)c(=O)c3sc4ccccc4c32)c1,3.0,-2.3,-17.5,x,5.3
COc1cc2ccccc2cc1C(=O)OCC(=O)NC1CCS(=O)(=O)C1 (stereo not drawn),0.3,-8.1,-33.5*,1.7,1.6
CCOc1ccccc1N(C)C(=O)c1cc(S(=O)(=O)NCc2ccc(C)cc2)ccc1F,-23.8,-2.5,-11.4,x,1.6
O=C(NCCN1CCC(n2c(=O)[nH]c3ccccc32)CC1)c1cccs1,-16.5,x,x,-102.7*,x
CCCOc1cccc(C2/C(=C(/O)c3ccc(F)cc3)C(=O)C(=O)N2CCN(C)C)c1 (stereo not drawn),2.4,-2.6,1.0,-13.0,3.0
COC(=O)CN1C(=O)[C@H]2[C@@H](c3ccc(C)o3)N3C(=O)CN(CCO)C(=O)[C@@]3(Cc3ccccc3)[C@H]2C1=O,-3.7,4.4,-0.5,0.0,3.4
COc1cc2oc(=O)cc(CN3CCN(C(C)=O)CC3)c2cc1Cl,-5.6,x,x,-23.7,x
O=C1CC[C@@H]2CC3(C[C@@H]4CCN1[C@H]24)Nc1cc(Cl)ccc1NC3=NC1CCCCC1 (stereo partly drawn),-34.7,x,x,-62.7*,x
O=C(CCCN1C(=O)S/C(=C/c2ccccc2)C1=S)Nc1ccc(C(=O)O)cc1,4.1,-2.4,-39.8*,-25.0,4.4
C=CCN=C1N[C@@H](c2ccc(Br)cc2)C(C(=O)OC)=C(C)N1Cc1ccccc1,x,-0.2,22.0,x,31.2*
O=C(Nc1cccc(C(F)(F)F)c1)c1ccc(Cn2cc(Br)cn2)o1,3.8,-5.5,-30.7*,6.6,34.0*
COc1ccc(Nc2ncnc3c2nc2n3CCCC2)cc1Cl,0.9,-0.7,-11.1,x,-1.4
COc1ccc(SCCN2CC[C@@H](O)CCC2=O)cc1,-17.2,-3.9,-57.8*,-9.1,-3.0
CC(C)(C)C(=O)NCCCC(=O)O,-3.2,x,x,x,x
Cn1nc(OCC(N)=O)ccc1=O,2.3,-2.2,-50.9*,17.9,1.2
OCC1(Cc2ccccc2)CCN(Cc2ccc(-c3ccco3)cc2)CC1,-30.8,3.4,4.6,-84.7*,8.2
COCCN=C1N[C@@H](c2cccc(C(F)(F)F)c2)C(C(=O)OC)=C(C)N1Cc1ccccc1,16.3,-4.6,-0.1,0.0,31.8*
CCCN(CCC)CC(O)Cn1cc(/C=C/C(=O)c2ccccc2)c2ccccc21 (stereo not drawn),-5.7,-1.1,-30.7*,-3.0,72.5*
Cc1ccc(CN2CCN(Cc3ccccc3C(F)(F)F)CC2)cc1,-28.6,-3.6,-6.1,-72.4*,0.1
C=CCN1C(=O)/C(=C/c2ccc(N(C)C)cc2)S/C1=N\c1nnc(CC)s1,x,2.5,-27.0,x,167.3*
CC(C)(c1ccccc1)c1ccc(OCC(O)CN2CCCC2)cc1 (stereo not drawn),-8.8,-6.8,-24.4,7.0,25.2
COc1ccc(NC(=O)Nc2sc(=S)n(C)c2C)cc1,-14.4,-3.6,-9.6,-15.9,4.1
CC(C)(C)c1ccc(C2Sc3ccccc3NC3=C2C(=O)c2ccccc23)cc1 (stereo not drawn),-14.4,-0.8,-9.4,x,-2.7
SMILES,DRD3 agonist,D1 PAM,D1 antagonist,DRD3 antagonist,D1 ag
CCCCc1ccc(C(=O)Nc2ccc3nc(N4CCN(CC)CC4)cc(C)c3c2)cc1,-12.7,-0.9,-58.8*,x,4.8
Cc1ccc2c(c1)/C(=C/c1ccc(F)cc1)C(=O)N2,-6.5,-5.8,-7.3,-20.6,3.2
COc1ccc(-c2ccc3c(N)c(C(=O)Nc4cc(F)ccc4C)sc3n2)cc1,-10.6,-3.6,3.7,x,6.8
O=C(Nc1nccs1)c1nc[nH]c1C(=O)N1CCN(c2ccccc2)CC1,31.0*,x,x,-8.9,x
Cc1ccc(NC(=O)CN(C)C(=O)CSc2nc3ccccc3c(=O)n2Cc2ccco2)cc1,-4.4,-1.7,-33.2*,20.5,2.5
Nc1nc(-c2ccc(Oc3ccccc3)cc2)cs1,-4.0,-10.2,-13.4,14.6,2.8
NC(N)=NN=C(/C=C/c1ccc([N+](=O)[O-])o1)/C=C/c1ccc([N+](=O)[O-])o1,-24.7,x,x,x,x
Cc1ccc2c(=O)cc(C(=O)Nc3nc4ccc(Cl)cc4s3)oc2c1C,-9.0,-2.0,-4.0,x,-1.3
CC1CC(OCC(O)CN2CCOCC2)CC(C)(C)C1 (stereo not drawn),-4.1,3.1,3.4,6.2,8.6
CCN1CCN(CCCNC(=O)Cn2nc(C)n3nc(-c4ccccc4)cc3c2=O)CC1,-1.2,-0.4,5.0,-4.6,2.0
Cc1ccccc1NC(=O)CCN1CCCC1,-7.2,-1.4,6.0,-9.2,4.3
OC(COCC1COc2ccccc2O1)CN1CCN(c2ccccc2)CC1 (stereo not drawn),32.9*,-0.1,1.6,-6.8,3.0
CN1CCN(CCNC(=O)c2cnn(-c3ccc(Cl)cc3)c2C2CCN(C(=O)OC(C)(C)C)CC2)CC1,-9.0,1.3,-5.2,x,2.5
Cc1cc(C)c2c(CN3CCN(C/C=C/c4ccccc4)CC3)cc(=O)oc2c1,-1.6,-6.0,21.1,-64.2*,7.4
CC(C)(Oc1ccc(Cl)cc1)C(=O)NC1CCN(Cc2ccccc2)CC1,-27.7,-4.7,-51.2*,-82.3*,8.3
CC(=O)Nc1cc(C(=O)N2CCCC2)ccc1Sc1ccc(Cl)cc1,63.1*,-6.8,-12.4,57.9,3.4
COc1ccc(NC(=O)Nc2ccccc2F)c(C)c1,-11.8,-3.1,-36.7*,-19.2,1.9
Cc1ccn2cc(-c3ccc(NC(=O)c4ccco4)cc3)nc2c1,-2.9,-3.5,-33.4*,-10.8,0.3
CC(=O)c1cccc(NC(=O)CN2C(=O)c3cccnc3Sc3ccccc32)c1,-5.3,-5.2,-2.6,x,1.1
COc1ccc(C2NC(=S)N3C(c4ccc(OC)c(OC)c4)NC(=S)N23)cc1OC (stereo not drawn),0.3,x,x,x,x
Cc1cc2c(c(=O)n1-c1ccccc1)C1O[C@](c3ccsc3)(Cc3cc(C#N)ccc31)O2,x,3.5,-7.9,x,0.4
Cc1ccc(N2CCN(Cc3nnc(-c4ccc5c(c4)OCO5)o3)CC2)c(C)c1,4.2,0.0,-30.1*,x,2.8
Cc1ccc(C(=O)O)cc1-c1ccc(/C=C2\SC(=O)N(CC(=O)Nc3ccccc3)C2=O)o1,-9.2,-11.9,-14.5,-18.1,3.0
CCOC(=O)/C=C1\NC(C)(C)Cc2cc(OC)c(OC)cc21,-1.0,-6.0,-40.6*,-16.4,0.1
C/C(=N\NC(=O)c1cc(-c2cccc(OC(C)C)c2)nc2ccccc12)c1cccnc1,0.0,-9.5,-42.7*,32.6,2.1
